# Dicer processing: human Dicer pre-microRNA cleavage inhibition | Q9UPY3 | cat-ELCCA pre-miR-21 Dicer processing, chemiluminescence; stronger effect = higher value | z-score at 25 µM | 47,000 compounds, 6% hits | AID 1347074; in the data active = z-score above about 3, passing the limit was not always enough;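 also: plate controls were vehicle for no effect and no enzyme for full effect; higher signal means more uncleaved substrate so more Dicer inhibition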
# Numbers without * were called inactive. Shown is part of a subset that was picked to be rich in hits.
SMILES,Dicer processing
O=C(Oc1nsnc1N1CCOCC1)N1CCOCC1,3.1*
COC(=O)c1ccc(OC(=O)CSc2nc3ccccc3s2)cc1,1.09
O=C(O)CCCCCCCC(=O)c1ccccc1,-2.37
C=CCn1c(SCC(N)=O)nc2c(c1=O)C1(CCCCC1)Cc1ccccc1-2,0.59
Cn1c2c(c(=O)n(C)c1=O)CN(CCCCCCO)CN2,-2.09
Cc1cc2n(n1)C(c1cccc(O)c1)Nc1c(C)cccc1-2 (configuration not stated),4.32*
C=CCSc1nnc2c3ccccc3n(CC=C)c2n1,3.24*
COc1cc(C=Nc2ccc(N3N=C(C)CC3=O)cc2)ccc1O,-6.61
Cc1[nH]n2c(=O)cc(CSc3nnnn3-c3ccccc3)nc2c1-c1ccc(Cl)cc1,0.05
O=[N+]([O-])c1ccc(Oc2c(Cl)cc(S(=O)(=O)N3CCOCC3)cc2Cl)c(Cl)c1,-0.33
CC1CC(=O)N(C)c2ccccc2S1(=O)=O (configuration not stated),3.95*
O=C(C1=NNCC1c1ccccc1)c1ccc2ccccc2c1 (configuration not stated),4.34*
CCCOC(=O)COc1ccc2c(=O)c(Oc3cc(C)c(Cl)c(C)c3)coc2c1,-0.45
O=C(NCC1CCCO1)C1Sc2nnc(-c3ccccc3)n2NC1c1ccccc1 (configuration not stated),0.15
O=S1(=O)N=C(Nc2ccccc2Br)c2ccccc21,1.66
Nc1ccccc1CC(c1c[nH]c2ccccc12)c1c[nH]c2ccccc12,4.75*
CCn1c(SC)nc2c(c1=O)C1(CCCC1)Cc1ccccc1-2,0.48
CCOc1cc(C2Nc3c(C)cc(C)cc3-c3cc(C)nn32)ccc1O (configuration not stated),0.34
CC(=O)c1c(C)cc(NC(C)(C)C)nc1NC(C)(C)C,0.45
c1ccc(-c2cn3ccsc3n2)cc1,0.32
Cc1cc2nc(Nc3nc4ccccc4c(=O)[nH]3)nc(C)c2cc1C,-1.14
C=CCOC(=O)Oc1ccc2c(=O)c(Oc3cc(C)ccc3C)coc2c1,1.33
O=C1C2C3c4ccccc4C(C(=O)O)(c4ccccc43)C2C(=O)N1c1ccccc1 (configuration not stated),0.12
C=C(C)Cc1c(COC)nc(SC)[nH]c1=O,2.19
C=CCN1CCc2c(cc(O)c(O)c2Br)[C@@H](c2ccccc2)C1,-3.74
SMILES,Dicer processing
CSc1ccc(/C=C/c2nc(=O)c3ccccc3o2)cc1,1.19
Clc1ccccc1CN1CCN(CC2CC=CCC2)CC1 (configuration not stated),1.68
COc1ccc(CCNC(=S)NC(=O)c2ccccc2)cc1OC,0.83
COc1ccc(C(=O)N2CCSC2=S)cc1OC,3.52*
Cc1cc(Cl)ccc1Nc1nnc(-c2ccccc2Cl)s1,-1.46
Cn1c2c(c(=O)n(C)c1=O)CN(C1CC1)CN2,-1.79
O=C(O)c1cc([N+](=O)[O-])ccc1NCc1ccco1,-0.82
OC(CC#CCN1CCCCC1)(c1ccccc1)C1CCCC1 (configuration not stated),1.19
O=C(O)C1C2C=CC3(CN(CCc4ccccc4)C(=O)C13)O2 (configuration not stated),-0.96
NC(/N=C/c1ccccc1O)=N\S(=O)(=O)c1ccc(N=Cc2ccccc2O)cc1,27.2
COc1cc2nc(NC(C)=O)sc(=O)c2cc1OC,3.64*
COc1ccccc1N1C(=O)C2C3C=CC(CC3)C2C1=O (configuration not stated),0.02
O=C(Nc1cnc2sc3ccccc3n2c1=O)c1ccc(F)cc1,-0.51
N/C(CS(=O)(=O)Cc1ccco1)=N\OC(=O)c1ccc(Cl)cc1,4.82*
CCOC(=O)c1nn(-c2ccc(Cl)cc2Cl)cc(Sc2nc(C)c(C)c(C)c2C#N)c1=O,1.6
CCOC(=O)/C(C#N)=C/c1cn(-c2ccccc2)nc1-c1ccccc1,-1.5
COc1ccc(Nc2nc3ccccc3c(=O)s2)cc1,1.95
CSc1sc(C(=O)NC(=O)NCc2cccnc2)c(C)c1-c1ccno1,-1.59
CN1CCN(C(=O)N2c3ccccc3Sc3ccccc32)CC1,3.39*
COc1ccc(Cc2nc3c4c5c(sc4ncn3n2)CCCCC5)cc1OC,-3.89
CS(=O)(=O)c1ccc2nc(NC(=O)CCCC(=O)O)sc2c1,0.15
Cc1nn(-c2ccccc2)cc1/C=N/n1c(SCC(=O)c2ccccc2)nnc1-c1ccncc1,-1.1
Cc1cc(SCC(=O)O)nc(N)n1,0.53
Cc1ccc2c(c1)C(=O)C(=O)N2CCOc1ccc(C(C)(C)C)cc1,0.92
COC(=O)C/C(=N/NS(=O)(=O)c1ccc(C)cc1)C(=O)OC,-1.85
SMILES,Dicer processing
Cc1ccc(CC2CC(=O)N(Cc3ccco3)C2=O)cc1 (configuration not stated),3.58*
COC(=O)c1ccc(Oc2nc3c(c(=O)n(C)c(=O)n3C)n2Cc2ccc(Br)cc2)cc1,-0.76
Cc1nn(C(=O)C2CC2)c(C)c1Sc1ccc(C(F)(F)F)cn1,-1.9
COC(=O)Nc1cc(OC)cc(C(F)(F)F)c1,-0.1
CSc1ncc2c(n1)CC(C)(C)C/C2=N\OC(=O)c1ccccc1Cl,-0.53
C/C(=N\NC(=O)N/N=C(\C)c1ccc([N+](=O)[O-])cc1)c1ccc([N+](=O)[O-])cc1,-1.16
COc1ccc(O)c(C2=NN3C(C2)c2ccccc2OC3c2cccs2)c1 (configuration not stated),11.1*
Cc1c2c(=O)n(-c3ccccc3)[nH]c2cc(=O)n1Cc1cccnc1,0.96
N/C(=N\OC(=O)Nc1csc(-c2cccc(Cl)c2Cl)n1)c1ccc(C(F)(F)F)cc1,-0.81
N#C/C(=N\OC(=O)c1ccc(C(F)(F)F)cc1)S(=O)(=O)c1cccs1,5.45*
Clc1ccc(-c2cc(-c3csc(Nc4ccccc4Cl)n3)on2)c(Cl)c1,0.9
COCCn1cc2c(c1-c1ccccc1)c(=O)n(C)c(=O)n2C,0.38
Cc1noc(-c2ccccc2)c1NC(=O)NCc1c(-c2ccccc2)noc1C,0.29
Cc1ccc(S(=O)(=O)Nc2ccc3oc(=O)sc3c2)cc1,5.01*
Cc1onc(-c2c(Cl)cccc2Cl)c1NC(=O)N1CCCN2C(=O)c3ccccc3C12 (configuration not stated),0.24
COc1ccc(C2Nc3c(C)cc(C)cc3-c3cc(C)nn32)cc1O (configuration not stated),4.35*
O=C(Nc1c(C(=O)c2ccc(F)cc2)oc2ccccc12)c1ccco1,-0.64
Clc1nc(NCCN2CCOCC2)nc(N2CCC(Cc3ccccc3)CC2)n1,0.1
CC1(CO)CSC(Nc2ccc(Cl)c(Cl)c2)=N1 (configuration not stated),0.07
CCCCN(CCCC)CCCn1cnc2ncccc2c1=O,-0.25

# Screening results: PubChem BioAssay, Center for Chemical Genomics, University of Michigan
